Shown are actives, neighbours in structure and some others; about 19% of the full set was active somewhere.
TGFb SMAD3 inh = blocks TGF-b signaling | HepG2 CAGA-GFP TGF-b/SMAD3 reporter, GFP fluorescence, 18 h; TGF-beta stimulated, 500 pg/mL final | Potency, µM (series often up to 46.1 µM), usual class: inhibitors | 410,000 tested, 1.2% active | AID 588855; note: nearly all actives have a fitted effect of over 65% in size
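TGF-beta reporter screen: HEPG2 CAGA-GFP, 1% FBS, 500 pg/mL TGF-beta final, 18 h; per-cell GFP summed per well; curves fitted and categorized by class.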
IL1B secr inh = inflammasome signaling inhibition, IL-1 beta readout | THP-1 LPS/ATP IL-1B secretion, AlphaLISA, 16 h; stronger effect = lower value | activity change, % at 57.5 µM | 360,000 tested, 4.7% active; in the data active = activity change below about -50%; inconclusive = mostly about -30% to -49%
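Secreted IL-1B measured by AlphaLISA bead assay after 16 h compound exposure of THP-1 cells; compounds (final up to 57.5 uM) added 1 h before LPS (250 ng/mL) and ATP (1.25 mM) stimulation; lower signal means less secretion.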
TDP1 cell CPT = DT40-hTDP1 cell growth loss with CPT; Potency, µM (highest dose often 46.2 µM), actives largely listed as inhibitors; chicken DT40 Tdp1-/-;hTDP1 cells + 20 nM CPT, ATP luminescence, 48 h; 420,000 tested, 12% active; note: nearly all actives have a fitted effect of over 55% in size
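Cell growth measured by CellTiter-Glo luminescence after a minimum 48 h, 37 C compound exposure with 20 nM CPT in Tdp1-knockout DT40 cells stably expressing hTDP1, seeded 400/well; qHTS titration format.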
HepG2 tox = counter-screen for TGF-b inhibitors: cytotoxicity in HepG2 cells; HepG2 CAGA-GFP viability, ATP luminescence, 18 h; Potency, µM (doses to about 46.1 µM), usual class: cytotoxic; 410,000 tested, 0.76% active
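HepG2 CAGA-GFP cells (1000/well, DMEM with 1% FBS) received compound, then TGF-beta at 500 pg/mL final, and were incubated 18 hours at 37 degrees C. Viability was read by CellTiter-Glo luminescence. Media-only wells were set as complete cell-killing and DMSO as no toxicity.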
DT40 TDP1 no CPT = qHTS for Inhibitors of human tyrosyl-DNA phosphodiesterase 1 (TDP1): qHTS in cells in absence of CPT; DT40 Tdp1-/- hTDP1 cells, no CPT, ATP luminescence, 48 h; Potency, µM (doses to about 46.2 µM), most hits filed as inhibitors; 420,000 tested, 15% active; note: nearly all actives have a fitted effect of over 55% in size
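Growth of hTDP1-complemented DT40 Tdp1-knockout cells is measured by ATP luminescence after at least 48 hr compound exposure at 37 °C, with DMSO substituting for the 20 nM CPT used in the parallel screen.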
ASM inhibitor = human S-ASM enzyme inhibition; P17405; placental ASM, HMU-PC fluorogenic substrate, 60 min; Potency, µM (highest dose often 57.5 µM), usual class: inhibitors; 340,000 tested, 0.006% active; AID 504937
Target sequence (P17405 47-631 limits assumed): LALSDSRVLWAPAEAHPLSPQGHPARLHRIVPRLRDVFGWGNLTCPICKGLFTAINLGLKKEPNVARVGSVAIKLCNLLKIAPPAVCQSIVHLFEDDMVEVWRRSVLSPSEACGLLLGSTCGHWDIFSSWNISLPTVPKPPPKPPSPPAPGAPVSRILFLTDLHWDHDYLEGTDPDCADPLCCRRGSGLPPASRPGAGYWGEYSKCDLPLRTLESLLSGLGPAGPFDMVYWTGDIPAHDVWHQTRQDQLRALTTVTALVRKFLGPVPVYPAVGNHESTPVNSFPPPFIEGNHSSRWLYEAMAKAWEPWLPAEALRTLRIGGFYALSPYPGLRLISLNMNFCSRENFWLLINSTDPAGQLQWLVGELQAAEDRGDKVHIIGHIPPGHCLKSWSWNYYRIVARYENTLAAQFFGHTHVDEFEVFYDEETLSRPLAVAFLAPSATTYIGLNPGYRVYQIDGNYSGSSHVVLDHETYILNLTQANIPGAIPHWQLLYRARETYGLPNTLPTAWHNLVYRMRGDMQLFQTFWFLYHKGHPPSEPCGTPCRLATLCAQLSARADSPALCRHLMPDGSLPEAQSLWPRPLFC
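qHTS format. ASM enzyme prepared from human placenta hydrolyses the fluorogenic substrate HMU-PC0 (9 uM final) over 60 min at 37 °C after a 10 min compound preincubation.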
Of the large screens only hits and unclear results are named; the others gave an inactive call. Unless noted, calls come from the whole dose curve; as a rule, active = well fitted curve in the direction sought with a large enough effect; inconclusive = small, poorly fitted or top-dose-only effect, or another doubt; inactive = no such curve, though single readings can be large; an effect the other way counts as inactive or inconclusive.

OCCN1CCN(c2ncnc3c2c(-c2ccccc2)cn3-c2ccc(F)cc2)CC1	IL1B secr inh -97, TDP1 cell CPT inconclusive, DT40 TDP1 no CPT 26µM
CCCn1c(=O)c2c(nc3n2CCN3c2ccc(C)cc2)n(C)c1=O	none (no result: IL1B secr inh, ASM inhibitor)
CCOc1ccc2noc3c2c1C(=O)c1ccccc1-3	TGFb SMAD3 inh inconclusive
COc1ccc(NC(=O)c2c(NCc3sccc3C)sc3c2CCCCC3)c(OC)c1	TGFb SMAD3 inh inconclusive, TDP1 cell CPT 3.3µM, DT40 TDP1 no CPT 3.3µM (no result: IL1B secr inh, ASM inhibitor)
CSc1ccc(/C=C/C(=O)OCC(=O)N2CCc3ccccc32)cc1	none
O=C(NCCc1ccc(C(F)(F)F)cc1)c1ccc(Cl)nc1	none
COc1ccccc1CNC(=O)c1ccc2nc3[nH]c4ccccc4c3nc2c1	IL1B secr inh -53, TDP1 cell CPT inconclusive, DT40 TDP1 no CPT 8.2µM
CC1CCC(C(O)(C(=O)O)C2CCCCC2)CC1C (stereo not drawn)	none
Cc1ccc(S(=O)(=O)N2CCN(c3nc(-c4cccs4)nc(C)c3C)CC2)cc1	none (no result: IL1B secr inh, ASM inhibitor)
O=C(c1ccc(S(=O)(=O)Cc2cc(F)ccc2F)c([N+](=O)[O-])c1)N1CCOCC1	TGFb SMAD3 inh inconclusive, IL1B secr inh -100, TDP1 cell CPT 6.5µM, DT40 TDP1 no CPT 7.3µM (no result: ASM inhibitor)
COc1ccc(-c2[nH][nH]c(=O)c2NC(=O)c2ccccc2Br)cc1	none (no result: ASM inhibitor)
CN(Cc1ccccc1)C(=O)COC(=O)c1ccc(Cl)cc1N	TDP1 cell CPT 10µM, DT40 TDP1 no CPT inconclusive
O=C(c1ccc(F)cc1)N1CCCN(c2nc(-c3ccccc3)ns2)CC1	TGFb SMAD3 inh inconclusive, TDP1 cell CPT inconclusive
CN(CC(=O)Nc1cccc(F)c1)C(=O)CNC(=O)Cc1cccc2ccccc12	TDP1 cell CPT inconclusive, DT40 TDP1 no CPT inconclusive
O=C(CC1SC(=O)N(c2ccccc2)C1=O)Nc1cccc2ccccc12 (stereo not drawn)	TDP1 cell CPT 3.26µM, DT40 TDP1 no CPT 5.17µM
CC(C)CC1C(=O)N(Cc2cn(CC3CCCCC3)nn2)CCS(=O)(=O)N1Cc1ccc(-c2cccc(C#N)c2)cc1 (stereo not drawn)	TDP1 cell CPT 21µM, DT40 TDP1 no CPT inconclusive
O=C(c1ccc(S(=O)(=O)c2ccccc2Cl)c([N+](=O)[O-])c1)N1CCCCCC1	TGFb SMAD3 inh inconclusive, IL1B secr inh -73, TDP1 cell CPT 21µM, DT40 TDP1 no CPT 18µM
O=C(c1ccc(SCc2ccco2)c([N+](=O)[O-])c1)N1CCOCC1	none
Cc1ccc(C(C)C)c(OCCCn2c(=O)oc3ccc(C)cc32)c1	TGFb SMAD3 inh inconclusive, TDP1 cell CPT inconclusive, DT40 TDP1 no CPT 16.4µM (no result: IL1B secr inh, ASM inhibitor)
Nc1ccc2nc(-c3ccccc3)[nH]c2c1	TDP1 cell CPT inconclusive, DT40 TDP1 no CPT inconclusive
CCCc1[nH]c2ccc(C#N)cc2c1CCC	TGFb SMAD3 inh 20µM, TDP1 cell CPT inconclusive, DT40 TDP1 no CPT inconclusive
C/C(=N\NC(=O)c1ccccc1)c1ccccc1F	none
O=c1[nH]c(=S)[nH]c2c1C(c1ccc(F)cc1)OC(CCOCc1ccccc1)C2 (stereo not drawn)	none (no result: ASM inhibitor)
Cc1nc(N2CCC(C(N)=O)CC2)c2c(-c3cccs3)csc2n1	TDP1 cell CPT inconclusive, DT40 TDP1 no CPT 21µM
Cc1ccc(-n2nnnc2SCC(=O)Nc2ccc(N3CCN(C)CC3)cc2)c(C)c1	TGFb SMAD3 inh inconclusive, TDP1 cell CPT inconclusive, DT40 TDP1 no CPT 18µM

From PubChem
